# Assay results published in publication PMC12136788.
# Where a chain is given by its changes, count along the chain named. Whole data set: some 24,000 sequences, median “enrichment r” near 0.99, cut for the highest 2% near 3.7. The entries come from a sample that favours the highest values as a whole.
# T1: UNK ZnF1-3 (human, UniProt Q9C0B0 31-174)
# T1 sequence: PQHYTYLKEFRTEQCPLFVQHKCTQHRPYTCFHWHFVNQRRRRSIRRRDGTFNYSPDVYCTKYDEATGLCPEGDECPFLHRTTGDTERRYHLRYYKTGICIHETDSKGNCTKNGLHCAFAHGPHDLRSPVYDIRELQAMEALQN
# B1: chr21:44329077:44329078:+_ENSG00000160194_ENST00000354250|hu_hu|motif|central (ssRNA)
# RNA: GGGAGUUCUACAGUCCGACGAUCCUCCCGGCCUGAGGAGGGCUGAGGCAUCCUGAAUUUUGAGAGUUCGAGGUUGAGGUCGGAGAAGGUGUACGUGCUGUAGUCAUGAUGCUGCAGGUUCUUGUAGGUAGUGUUGUCAAACGGCAACAGAGGAUUGAGCAUCA
# B2: chr2:115689366:115689367:-_ENSMUSG00000027210_ENSMUST00000074285|mus_mus|FALSE|FALSE (ssRNA)
# RNA: GGGAGUUCUACAGUCCGACGAUCUCUUUGAAGAACAGUCCCCCAAAAUCAUAAUAAGAAUUGGCUUAUGAAGCACAAACUAUAAAGAUCUGUUUGAAACUAAAGGACACAUGGACGGGGGGAACAAAGGCCGGGCAUGAAAACCAACAGAGGAUUGAGCAUCA
# B3: chr8:13019134:13019135:+_ENSMUSG00000031442_ENSMUST00000123811|mus_mus|motif|central (ssRNA)
# RNA: GGGAGUUCUACAGUCCGACGAUCUGGCUGACAGGGGCCUCCUGUUUCCAGAGAUCUCGGAGCACCAUCCCCUCCCAAACGGAGCAAGCCCAAGCAAAAAUAAAAAUUAAAAAUAAAAAAAAACCAAAAAACUUAGAGAUUUGCCAACAGAGGAUUGAGCAUCA
# B4: chr11:93905761:93905762:+_ENSMUSG00000020859_ENSMUST00000103168|mus_mus|FALSE|FALSE (ssRNA)
# RNA: GGGAGUUCUACAGUCCGACGAUCCGCUGGCACCCCGGUAGAAAUAGAAAAGUGCACAAGCAGCAAAACAGAGAGAGAUACUAAGAUCGCAGAAUUAAUGACCACCGCCCCGCCAACAAAGCCAAACACAAACAGCAGCAUGCACAACAGAGGAUUGAGCAUCA
# B5: chr8:117868997:117868998:-_ENSG00000164754_ENST00000297338|hu_hu|motif|central (ssRNA)
# RNA: GGGAGUUCUACAGUCCGACGAUCCACCCCUGCCUCAGAGAGGGCAGGGGGAUCAUCAAAGAUACCGCCAUCAUUAUUACGGAUAAGUUUGUCAUCUAAUAUUCCACCAUCAUUUCCUUCUCCAAAAUUAUCAUCCUUAUAUUGCAACAGAGGAUUGAGCAUCA
# B6: chr17:62500844:62500845:-_ENSG00000108654_ENST00000583239|hu_mus|motif|central (ssRNA)
# RNA: GGGAGUUCUACAGUCCGACGAUCUUGAUAAAAAUUCUUCUCAAAUUUGGGCAGCUCAUCAAGAUUCCACUUCUUUUUAACGGGUUUCUCCCCAGGAUUUCCAAACUUCUUUCCAGAGAGGGGUCCUGUUCUACUCCCUCCAAACAACAGAGGAUUGAGCAUCA
# B7: chr5:116097646:116097647:+_ENSMUSG00000029518_ENSMUST00000031492|mus_mus|FALSE|FALSE (ssRNA)
# RNA: GGGAGUUCUACAGUCCGACGAUCUAAAAAGCAUAAUUAGAAACUUUCAAUACAGAAAUAGUCCUAGCAAACCAUUUAAAAGUUGGUUGUUUGACAGGAGUUUCACAUCGGGCCCACCAGGGUACCAGUGUAGCCCUGAUUCUCCAACAGAGGAUUGAGCAUCA
# B8: chr8:13019134:13019135:+_ENSMUSG00000031442_ENSMUST00000123811|mus_mus|FALSE|FALSE (ssRNA)
# RNA: B3 RNA with G80U, G81A
# B9: chr8:86519384:86519385:+_ENSMUSG00000005469_ENSMUST00000005606|mus_mus|FALSE|FALSE (ssRNA)
# RNA: GGGAGUUCUACAGUCCGACGAUCUAAAUUAGAUGCAUGGAACUCUAGGGCCCUCUGGCUGUUCGAUCCAACCCUCCCACCCCCAACCGGAAAAAAAAUAGAAAGAAAAAGAAAAAAUGAAAGAGAACCCAAGGGGCACAAGCACAACAGAGGAUUGAGCAUCA
# B10: chr1:225611761:225611762:-_ENSG00000143815_ENST00000272163|hu_mus|hu_hu_hu_mus_True|18_78 (ssRNA)
# RNA: GGGAGUUCUACAGUCCGACGAUCCCAGGCCAUCGGCCUCUGACCACUUCACCCUCAGCAAAUUUCCUACUUGGCAUUUUCUAAAAUUAGUCUGGCCGCGCUCCGGCGGGAACUCCAGACGGCUCCCGACAGUCACCAGCAGCCCAACAGAGGAUUGAGCAUCA
# B11: chr1:241675328:241675329:-_ENSG00000091483_ENST00000366560|hu_mus|FALSE|FALSE (ssRNA)
# RNA: GGGAGUUCUACAGUCCGACGAUCGCUUUUGUUAACAUGAUCAUUGGGGUGCACAGGCUUCUUGCUGCCAAGUUCACCUCCUAACAUUUCAAUUGCUCUGUUGCUAAUGACUUCAUUUACAUUCAUGUUUGUCUGGGUUCCUGACAACAGAGGAUUGAGCAUCA
# B12: chr17:45747064:45747065:+_ENSG00000108424_ENST00000290158|hu_hu|hu_hu_hu_mus_True|38_108 (ssRNA)
# RNA: GGGAGUUCUACAGUCCGACGAUCGCCUACAGUCCAUGCUGUUGUGUCUCGAACAACUACACUGGGGUCUUUCAUUAGUUCUAUUAGGGUGGGCAUAGCCUGUAUAACUAAUGGUUUCAGUUGAUUAGGCUCUGGUCCUUCCAACAACAGAGGAUUGAGCAUCA
# B13: chr18:10010020:10010021:-_ENSMUSG00000047879_ENSMUST00000092096|mus_hu|FALSE|FALSE (ssRNA)
# RNA: GGGAGUUCUACAGUCCGACGAUCCUCGGCAAACUGUGGGAAAGCCAUGUGCAAAAACUGCAGUAGAAUAAUAGGUGGAAUACUGGAAGAAGUUUUAUCCAUGGAAUCAAACAAAUCUCUAAGGGCUGCAGUAAUAUACUGCGCCAACAGAGGAUUGAGCAUCA
# B14: chr7:149068622:149068623:-_ENSMUSG00000025139_ENSMUST00000001950|mus_hu|mus_mus_mus_hu_False|68_98 (ssRNA)
# RNA: GGGAGUUCUACAGUCCGACGAUCGUGAGGCCUCUGAGUGAGGUUCCUGGUCUGUCCUGGGUUAGAGCUGCUGGUAACACGGAACAUACCAUCUAGAACGUUCCAGUCCCGCCUGACACCUUCAUUCCCAAUGGAGAAGAAAUCCAACAGAGGAUUGAGCAUCA
# B15: chr7:141445308:141445309:+_ENSG00000106028_ENST00000265304|hu_hu|hu_hu_hu_mus_False|48_68 (ssRNA)
# RNA: GGGAGUUCUACAGUCCGACGAUCUAUGAUUGUUGUUGCUUGCCGCCUCACAUUGUUUUUAUCCAUGUAUUCACCAUAGUCCACUUUCCCUUCCAAAAAUAUACGAGCCCCCUUUUUCACAUACUGAUAUGCCACAUCUCUGAGCAACAGAGGAUUGAGCAUCA
# B16: 120768192_120770490_416_CDS_ENSMUSG00000043207_ENSMUST00000058754|mouse|control|control (ssRNA)
# RNA: GGGAGUUCUACAGUCCGACGAUCGCUGAAGGUACUUUUAUCCAGUUGAUACAAUCGAGAUUUCUCAAACGUGUCCGAAUCCAUGAUCUGUUCUAACUCUGCUGGUACGCGAGUCGUCGUUUUGUAUAUCCUUCUCUGCCGCUGCAACAGAGGAUUGAGCAUCA
# B17: chr20:57570089:57570090:+_ENSG00000101158_ENST00000344018|hu_mus|FALSE|FALSE (ssRNA)
# RNA: GGGAGUUCUACAGUCCGACGAUCACUCCCACACACACACAUACAACUCAACAUUACUCUUGGAAACUUAAAGUAACUGACCAUCUGGGUCAUAGGAAGGAAACUUACAUAAACCCUUCAUGAAGUGUCCCAGCUGCUAGAUUCCAACAGAGGAUUGAGCAUCA
# B18: chr1:60041781:60041782:+_ENSMUSG00000041040_ENSMUST00000036540|mus_hu|mus_mus_mus_hu_False|18_88 (ssRNA)
# RNA: GGGAGUUCUACAGUCCGACGAUCAAGUUUACAAUAGUAAAGUAAAUCAAAUUUAGUCAAAUUUUCUUUUAUUUUCCUUCACAAAAGAAAAUCUUUAUAACCCAGUCCUAGUCUUGGCAGAGAAAGCAGCUAUAAAUUCUGACUCAACAGAGGAUUGAGCAUCA
# B19: chr15:76909541:76909542:-_ENSMUSG00000033565_ENSMUST00000166610|perfect_dup|motif|central (ssRNA)
# RNA: GGGAGUUCUACAGUCCGACGAUCAACAUGAUCAAUAAUUUAUACACAUGGAGAGUAAUACAAAAAAAUAAGGAAUAAAAGCGGAAGAUCUAACUACUCCGACCUUCACAAUUCCAGCUACUUGAUAAUAAUAGGAGUAACCCACAACAGAGGAUUGAGCAUCA
# B20: chr1:163117127:163117128:-_ENSG00000143248_ENST00000313961|hu_mus|hu_hu_hu_mus_False|48_78 (ssRNA)
# RNA: GGGAGUUCUACAGUCCGACGAUCUGCUACAAAGGAUGUAACUCAACUCACAGGGCAUGAUUUCAUAGCCUGACCAGAUGACUACUUGAUUAACUCCUUAUAAAAUUCAGAGCGCACAAAGCGGGGCAGAGAAUCCUUCUCCAUCAACAGAGGAUUGAGCAUCA
# B21: chr1:163117127:163117128:-_ENSG00000143248_ENST00000313961|hu_mus|hu_hu_hu_mus_False|18_78 (ssRNA)
# RNA: B20 RNA with A92G, G123A
# B22: chr15:76909541:76909542:-_ENSMUSG00000033565_ENSMUST00000166610|perfect_dup|FALSE|FALSE (ssRNA)
# RNA: B19 RNA with G82U, G83A
# Target: T1, UNK ZnF1-3
# Test: nsRBNS (natural sequence RNA bind-n-seq); RBNS binding buffer (assumed for nsRBNS): 25 mM Tris pH 7.5, 150 mM KCl, 3 mM MgCl2, 0.01% Triton X-100, 500 ug/ml BSA, 20 U/ml SUPERase-In, 4 C; UNK is unkempt and MSI1 is Musashi-1; names of the RNAs are library labels; protein concentration not given here; high values mean tight binding
row,Binder,binding signal
1,B1,1.5 enrichment R
2,B2,2.13 enrichment R
3,B3,14.4 enrichment R
4,B4,2.57 enrichment R
5,B5,1.12 enrichment R
6,B6,1.28 enrichment R
7,B7,0.472 enrichment R
8,B8,21.6 enrichment R
9,B9,6.04 enrichment R
10,B10,1.27 enrichment R
11,B11,0.274 enrichment R
12,B12,0.577 enrichment R
13,B13,1.59 enrichment R
14,B14,0.742 enrichment R
15,B15,0.799 enrichment R
16,B16,0.656 enrichment R
17,B17,1.41 enrichment R
18,B18,0.9 enrichment R
19,B19,8.91 enrichment R
20,B20,1.08 enrichment R
21,B21,0.919 enrichment R
22,B22,6.42 enrichment R
